According to PubChem BioAssay AID720555 (National Center for Advancing Translational Sciences (NCATS), 2013):
Records with an inconclusive call do not appear. Unmarked numbers belong to inactive results. Activity calls are given as the source filed them. Calls come from the whole dose curve; as a rule, active = well fitted inhibition curve with a large enough effect; inconclusive = small, poorly fitted or top-dose-only effect; inactive = no such curve, though single readings can be large or run the other way.

The compounds below were run against RecQ-like DNA helicase BLM (Homo sapiens) (UniProt P54132) (assay: qHTS for Inhibitors of Bloom's syndrome helicase (BLM): Helicase DNA unwinding fluorescent orthogonal confirmatory assay for SAR). Details: fluorescence, orthogonal confirmation; series mostly up to 55.6 µM; activity change, negative = inhibition: at the top concentration.
Sequence of RecQ-like DNA helicase BLM (Homo sapiens) (P54132 whole entry, looked up): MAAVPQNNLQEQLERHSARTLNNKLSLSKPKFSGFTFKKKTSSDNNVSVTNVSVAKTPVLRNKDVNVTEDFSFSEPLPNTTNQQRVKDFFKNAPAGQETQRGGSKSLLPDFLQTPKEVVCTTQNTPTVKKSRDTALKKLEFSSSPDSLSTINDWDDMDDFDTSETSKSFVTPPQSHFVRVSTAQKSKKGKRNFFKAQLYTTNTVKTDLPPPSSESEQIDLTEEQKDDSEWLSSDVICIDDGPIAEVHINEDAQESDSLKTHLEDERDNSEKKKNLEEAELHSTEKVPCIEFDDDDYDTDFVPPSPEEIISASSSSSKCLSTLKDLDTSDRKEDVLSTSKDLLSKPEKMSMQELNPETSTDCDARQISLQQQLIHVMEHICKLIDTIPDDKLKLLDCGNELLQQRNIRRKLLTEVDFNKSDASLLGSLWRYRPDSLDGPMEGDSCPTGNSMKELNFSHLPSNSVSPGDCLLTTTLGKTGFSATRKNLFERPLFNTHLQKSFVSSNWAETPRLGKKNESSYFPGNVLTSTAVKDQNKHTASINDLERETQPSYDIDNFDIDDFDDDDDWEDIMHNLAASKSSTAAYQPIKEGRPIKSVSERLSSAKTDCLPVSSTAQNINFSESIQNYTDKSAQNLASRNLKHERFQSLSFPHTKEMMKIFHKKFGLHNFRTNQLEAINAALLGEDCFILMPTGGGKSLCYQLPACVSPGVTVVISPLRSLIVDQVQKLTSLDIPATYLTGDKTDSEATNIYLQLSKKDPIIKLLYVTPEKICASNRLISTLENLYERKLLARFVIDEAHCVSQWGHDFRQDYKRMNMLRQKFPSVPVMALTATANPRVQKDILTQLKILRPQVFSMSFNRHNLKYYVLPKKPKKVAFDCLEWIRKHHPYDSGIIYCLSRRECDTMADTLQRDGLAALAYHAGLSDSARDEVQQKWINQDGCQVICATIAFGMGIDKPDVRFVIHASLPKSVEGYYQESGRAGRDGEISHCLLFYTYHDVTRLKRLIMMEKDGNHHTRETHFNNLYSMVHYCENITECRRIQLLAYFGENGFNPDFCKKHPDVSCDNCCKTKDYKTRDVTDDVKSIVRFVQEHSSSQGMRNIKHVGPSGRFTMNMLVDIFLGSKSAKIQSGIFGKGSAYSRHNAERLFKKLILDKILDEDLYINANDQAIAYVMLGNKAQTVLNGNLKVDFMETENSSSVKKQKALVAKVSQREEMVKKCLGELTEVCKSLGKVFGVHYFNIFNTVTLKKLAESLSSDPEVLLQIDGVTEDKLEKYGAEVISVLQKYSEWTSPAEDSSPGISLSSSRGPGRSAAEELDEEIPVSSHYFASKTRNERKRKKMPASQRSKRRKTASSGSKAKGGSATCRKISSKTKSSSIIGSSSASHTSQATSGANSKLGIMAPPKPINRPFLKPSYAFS
Summary of the method: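 Purified BLM unwound a fluorescently labelled DNA substrate at room temperature in pH 7.5 Tris buffer with 2mM ATP and 2mM MgCl2. Products were resolved on native 15% gels. Loss of single-stranded product band, normalised to no-inhibitor and no-enzyme controls, indicates inhibition.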

SMILES	activity change, negative = inhibition	Potency
O=C(Nc1ccc2ccccc2c1)Nc1nnc(-c2ccccc2F)s1	-2.28%	
O=C(NCc1ccc(Cl)c(Cl)c1)Nc1nnc(-c2ccncc2)s1		39.8 µM (active)
O=C(Nc1ccc(Cl)c(Cl)c1)Nc1nnc(C2CCCCC2)s1	-3.65%	
N#Cc1cc(NC(=O)Nc2nnc(-c3ccncc3)s2)ccc1-c1ccc[nH]1		3.55 µM (active)
O=C(Nc1ccc(Cl)c(Cl)c1)Nc1nnc(-c2cccnc2)s1		3.55 µM (active)
Cc1ccc(-c2nnc(NC(=O)Nc3ccc4ccccc4c3)s2)cc1	-1.64%	
O=C(Nc1ccc(Cl)c([N+](=O)[O-])c1)Nc1nnc(-c2ccc(F)cc2)s1		2.24 µM (active)
O=C(Nc1cccc(C(=O)O)c1)Nc1nnc(-c2ccncc2)s1	-8.63%	
O=C(Nc1ccc(Cl)c(Cl)c1)Nc1ccc(-c2ccncc2)s1	5.54% [at 53.6 µM]	
CC(C)(C)NC(=O)Nc1nnc(-c2ccncc2)s1	5.44%	
O=C(Nc1cc(F)cc(F)c1)Nc1nnc(-c2ccncc2)s1		15.8 µM (active)
O=C(Nc1ccc2sccc2c1)Nc1nnc(-c2ccncc2)s1		10 µM (active)
O=C(Nc1ccc(F)c(F)c1)Nc1nnc(-c2ccncc2)s1		8.91 µM (active)
O=C(Nc1ccc(Cl)c(C(F)(F)F)c1)Nc1nnc(-c2ccncc2)s1		7.08 µM (active)
O=C(Nc1ccc(Cl)c([N+](=O)[O-])c1)Nc1nnc(-c2ccncc2)s1		1 µM (active)
S=C(Nc1ccc(Cl)c(Cl)c1)Nc1nnc(-c2ccncc2)s1		3.98 µM (active)
S=C(Nc1ccc(Cl)c(Cl)c1)Nc1nnc(-c2ccncc2)o1	1.29%	
